High-throughput results (PubChem BioAssay)
CYP2C9 inhib – blockers of cytochrome P450 2C9 activity – biochemical, luminescence, ADME assay, primary screen; CYP2C9 Supersomes, luciferin-H conversion; actives 20% (n = 96,000); P11712; AID 777, 2007; inhibition, % at 5 µM;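 active means blocking of liver enzyme CYP2C9 beyond about 50% at 5 µM, limit read from the data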
sEH inh – soluble epoxide hydrolase inhibitors, primary screen, biochemical, human sEH; Bifunctional epoxide hydrolase 2 (Homo sapiens), P34913; AID 707, 2007; actives 0.34% (n = 91,000); recombinant human sEH enzymatic activity assay; inhibition, % at 2 µM; in the data active means inhibition above about 80%
Target sequence (P34913 whole entry, looked up): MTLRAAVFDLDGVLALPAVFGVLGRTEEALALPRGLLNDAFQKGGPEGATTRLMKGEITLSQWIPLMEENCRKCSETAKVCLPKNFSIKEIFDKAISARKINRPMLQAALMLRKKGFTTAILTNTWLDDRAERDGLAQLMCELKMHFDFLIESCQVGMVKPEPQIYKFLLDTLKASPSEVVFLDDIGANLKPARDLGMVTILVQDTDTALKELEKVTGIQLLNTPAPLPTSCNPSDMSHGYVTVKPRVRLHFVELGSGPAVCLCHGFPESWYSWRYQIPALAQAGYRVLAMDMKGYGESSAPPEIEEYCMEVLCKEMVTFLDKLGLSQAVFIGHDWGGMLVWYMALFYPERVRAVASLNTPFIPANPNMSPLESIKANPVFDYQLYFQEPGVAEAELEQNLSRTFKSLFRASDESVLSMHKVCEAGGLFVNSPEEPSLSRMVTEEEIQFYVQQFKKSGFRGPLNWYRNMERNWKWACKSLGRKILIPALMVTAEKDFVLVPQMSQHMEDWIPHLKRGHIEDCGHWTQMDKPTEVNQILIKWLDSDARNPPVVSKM
CYP2C19 inhib – blockers of cytochrome P450 2C19 activity – biochemical, luminescence, ADME assay, primary screen; P33261; CYP2C19 Supersomes, luciferin-H EGE luminescence, 30 min; inhibition, % at 5 µM; actives 21% (n = 96,000); AID 778, 2007;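 active means CYP2C19 inhibition above a set limit at 5 µM in the primary screen, cut at about 50% in these data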
sEH act – soluble epoxide hydrolase activators, primary screen, biochemical, human sEH | Bifunctional epoxide hydrolase 2 (Homo sapiens), P34913 | purified human sEH enzymatic activity, activator screen | activation, % at 2 µM | actives 0.04% (n = 91,000); in the data active means activation above about 37%
CYP2C19 activ – human CYP2C19 activators, primary screen, biochemical, luminescence; Cytochrome P450 2C19 (Homo sapiens), P33261; recombinant CYP2C19, luciferin-H EGE luminescence; active compounds read high; 0 = fully inhibited enzyme, 1 = untreated enzyme; activation factor at 5 µM; 96,000 tested, under 10 active; AID 1025, 2008;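 active means activation factor of at least 2 at 5 µM in the primary screen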
CYP2C9 activ – human CYP2C9 activators, primary screen, biochemical, luminescence; recombinant CYP2C9, luciferin-H conversion; active compounds read high; factor 1 = untreated enzyme, 0 = blocked; activation factor at 5 µM; actives 1.4% (n = 96,000); AID 1024, 2008;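 active means activation factor of 2 or more for CYP2C9 at a 5 µM dose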
Numbers stand for hits; 0 = inactive; - = no result given. In the library only some 27% were active in any assay of this set; here they are far more common.

SMILES	CYP2C9 inhib	sEH inh	CYP2C19 inhib	sEH act	CYP2C19 activ	CYP2C9 activ
Cc1cc(NC(=O)CCC2CCCC2)no1	0	0	59	0	0	0
CCOc1nc(Nc2ccc(OC)c(Cl)c2)nc(N2CCN(c3ccc(OC)cc3)CC2)n1	67	0	0	0	0	0
CCOC(=O)C1CCCN(C(=O)CNC(=O)Cn2ccc3ccccc3c2=O)C1 (stereo not given)	0	-	0	-	0	0
Cc1ccc(C(=O)c2cn[nH]c2-c2ccccc2O)cc1	0	0	89	0	0	0
Cc1cc2nc(-c3ccc(SCc4ccccc4C#N)nc3)[nH]c2cc1C	0	0	0	0	0	0
COc1cccc(-n2c(C)nc3cc(C(=O)O)ccc32)c1	0	0	0	0	0	0
COc1ccc(OCC(=O)N(C)Cc2ccccc2)cc1	0	-	97	-	0	0
COc1ccc(CCn2c(C)c(C(C)=O)c3cc(OC(=O)c4ccco4)ccc32)cc1OC	87.2	0	83.4	0	0	0
Cc1cc(NC(=O)CCC(=O)N(CC(=O)NC2CCCC2)Cc2ccc(F)cc2)no1	0	0	0	0	0	0
COc1cccc(C(=O)Nc2ccc(F)c(F)c2F)c1	0	0	54.2	0	0	0
COc1ccc(OC)c(S(=O)(=O)N2C(C)CCCC2C)c1 (stereo not given)	85	-	93	-	0	0
CC(OC1=CC(=O)CCC1)C(=O)c1ccccc1 (stereo not given)	0	0	0	0	0	0
O=C1CCCN1CCC1CCN(C2CC(=O)N(c3ccc(Cl)cc3)C2=O)CC1 (stereo not given)	0	0	0	0	0	0
CCOC(=O)c1ccc2nc(C)c3c(c2c1)OC(C)C3 (stereo not given)	0	0	0	0	0	0
CCOC(=O)CSc1nc(C)cc(C)c1C#N	0	0	0	0	0	0
CCOc1ccc2nc(NC(=O)Cn3cnc4c3c(=O)n(C)c(=O)n4C)sc2c1	0	-	69	-	0	0
COCCNC(=O)CN1C(=O)CC(C)(C)S(=O)(=O)c2ccccc21	0	-	0	-	0	0
C/C(=N/OCC(=O)Nc1ccc(C)cc1C)c1cccs1	98.4	0	93.4	0	0	0
COC(=O)c1cc(NC2c3ccccc3C(=O)N2Cc2ccco2)cc(C(=O)OC)c1 (stereo not given)	0	-	77	-	0	0
CCOC(=O)Cn1c(=O)n(Cc2ccco2)c(=O)c2ccc(C(=O)NC3CCCC3)cc21	0	-	0	-	0	0
Cc1cccc(NC(=O)CCCCCN2C(=O)c3ccccc3C2=O)n1	79	0	0	0	0	0
CCOC(=O)N1CCN(C(=O)COc2ccc(S(=O)(=O)NCc3ccccc3)cc2)CC1	0	0	0	0	0	0
CCCOc1ccc(C(=O)C(CN2CCOCC2)c2ccccc2)cc1 (stereo not given)	-	0	-	0	-	-
N#Cc1nc(COc2ccccc2)oc1NCCCn1ccnc1	95	0	100	0	0	0
Cc1cc(C)c(C#N)c(SCc2ccccc2)n1	-	0	-	0	-	-
SMILES	CYP2C9 inhib	sEH inh	CYP2C19 inhib	sEH act	CYP2C19 activ	CYP2C9 activ
Cc1cc(C)nc(SCC(=O)N/N=C\c2sccc2C)n1	0	0	55.2	0	0	0
CC(=O)NCc1nc2ccccc2n1C(C)C	0	0	0	0	0	0
C=CCn1c(SCc2c(C)noc2C)nc2sc3c(c2c1=O)CCCC3	78	0	0	0	0	0
Cc1ccc(C)c(NC(=O)CSc2n[nH]c(-c3ccncc3)n2)c1	95.8	0	66.1	0	0	0
CCOC(=O)CSc1n[nH]c(NC(=O)c2ccc(F)cc2)n1	0	0	53.1	0	0	0
CCn1cnc2cc(NCc3ccncc3)ccc21	62.5	0	0	0	0	0
Oc1ccccc1Cn1c(-c2ccccc2O)nc2ccccc21	66	0	60	0	0	0
CCOc1cc(/C=N/NC(=O)COc2ccccc2C)ccc1OC(=O)c1cccs1	0	0	0	0	0	0
COc1ccc(C(=O)NNC(=O)CN2CCC(n3nnc4cc(C(F)(F)F)ccc43)CC2)cc1	0	-	0	-	0	0
CC(C)C(=O)Nc1nc(-c2ccccc2)ns1	-	0	-	0	-	-
CC(C)C(NS(=O)(=O)c1ccc2c(c1)OCCO2)C(=O)NCCc1ccccn1 (stereo not given)	0	-	0	-	0	0
COC(=O)Oc1c(Br)c(=O)oc2ccccc12	-	0	-	0	-	-
Cc1ccc(CNC(=O)CN2C(=O)C3(OCCCO3)c3ccccc32)cc1	0	0	62.2	0	0	0
c1ccc(Cc2nc3ccccc3n2Cc2ccccc2)cc1	92	0	0	0	0	0
CCSc1nnc(-c2cccnc2)n1-c1ccc(Cl)c(C)c1	0	0	0	0	0	0
CCOc1ccccc1N1CCN(C(=O)c2c(C)noc2C)CC1	0	0	0	0	0	0
CCCOc1ccccc1C1C(C(=O)OC)=CN(C(C)C)C=C1C(=O)OC	87	0	89	0	0	0
O=C(CCCc1c[nH]c2ccccc12)N1CCCCCC1	0	0	97.7	0	0	0
CCC(C)c1ccc2oc(-c3ccc(NC(=O)Cn4cnc5c(=O)n(C)c(=O)n(C)c54)cc3)nc2c1 (stereo not given)	0	0	0	0	0	0
COc1ccc(CC(=O)Nc2nc3ccc(F)cc3s2)cc1S(=O)(=O)N1CCOCC1	74.9	0	75.4	0	0	0
O=C(C1CCC1)N1CCc2cc(S(=O)(=O)NCc3ccccn3)ccc21	58	0	0	0	0	0
Cc1cccc(CCNS(=O)(=O)c2ccc(S(=O)(=O)N3CCCCC3)cc2)c1	0	0	0	0	0	0
O=C(Nc1cccc(S(=O)(=O)N2CCOCC2)c1)c1cc2c(s1)CCC2	97	0	52	0	0	0
CCOCCCNC(=O)C(c1ccc(Cl)cc1)N1CCC2(CC1)OCCO2 (stereo not given)	0	0	59	0	0	0
COc1ccc(C(=O)NCC(c2ccc(F)cc2)N2CCOCC2)cc1S(=O)(=O)N1CCCC1 (stereo not given)	0	0	91.9	0	0	0
CC(C)Cc1nc(SCC(=O)Nc2ccc(S(N)(=O)=O)cc2)n[nH]1	0	0	0	0	0	0
CCc1nnc(NC(=O)c2ccc(S(=O)(=O)N3CCOCC3)cc2)s1	0	0	0	0	0	0
CC(=O)Nc1nc2ccc(-c3nc4ccccc4o3)cc2s1	-	0	-	0	-	-
CS(=O)(=O)N(CC(=O)NC1CCCCCC1)Cc1ccccc1	0	0	86.6	0	0	0
